Compound activity (PubChem)
TRPM1 prom inh: inhibitors of MITF-dependent TRPM1 promoter reporter, primary screen, cell-based, SK-MEL-5, single point, luciferase; inhibition, % at 12.5 µM; actives 0.83% (n = 330,000); SK-MEL-5 TRPM1 promoter luciferase, 24 h; AID 488899, 2010;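 active means mean inhibition across replicates of 60% or more, whatever share of single replicates reaches that level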
EWS-Fli inh: EWS/Fli-driven NR0B1 reporter inhibitors, primary screen, A673 cells, NR0B1 luciferase, luminescence, MLPCN library; actives 0.67% (n = 350,000); AID 651661, 2012; inhibition, % at 12.6 µM; viability-normalised;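 active means mean inhibition of at least 50% after viability correction, with every replicate also passing that limit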;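 further: firefly luciferase signal divided by Alamar Blue viability fluorescence both relative to DMSO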
Wnt bcat act: Wnt/beta-catenin pathway activators, primary screen, cell-based, plate reader, single point. actives 1.2% (n = 300,000). activation, % at 9.35 µM. Wnt/beta-catenin reporter cell assay, activator; in the data active means activation above about 30%, passing the limit was not always enough
MITF TRPM1 HTS: activators of MITF-driven TRPM1 promoter reporter, primary screen, cell-based, SK-MEL-5, luciferase, single point | SK-MEL-5 TRPM1-promoter luciferase, 24 h; % of positive control, neutral wells = 0 | activation, % at 12.5 µM | actives 0.75% (n = 300,000) | AID 588334, 2011;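 active means mean activation of at least 80% with every replicate also reaching 80%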
PAX8 reporter: inhibitors of PAX8-driven TPO luciferase reporter, primary screen, RMG-I cells, single concentration | SteadyGlo, 24 h | inhibition, % at 12.6 µM | actives 1.2% (n = 360,000);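 active means mean replicate inhibition at least 60% with every replicate also reaching 60%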;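 further: luciferase light reporting Pax8 driven TPO promoter activity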
esBAF inh: Bmi1 luciferase reporter increase in mESCs, primary screen, esBAF inhibitor project, mouse ES cells, Bmi1 luciferase knock-in, single point. 24 h; 100% = twice the neutral-well signal. reporter increase, % at 12.5 µM. actives 2% (n = 350,000). AID 602393, 2012; in the data active means activation above about 40%;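 further: a rise in the Bmi1 reporter signal indicates esBAF inhibition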
Of the large screens only hits and unclear results are named; the others gave an inactive call. Rows were chosen to be rich in hits. Some 4% of all compounds tested hit in one or more screens of this group.

CCCN1[C@@H]2c3ccc(-c4ccc(F)cc4)c(=O)n3C[C@H]1[C@H](CO)[C@H]2C(=O)OC	none (no result: TRPM1 prom inh, Wnt bcat act, MITF TRPM1 HTS)
COc1ccc(CCN(C)Cc2ccc(F)cc2F)cc1OC	Wnt bcat act 34 (no result: EWS-Fli inh, PAX8 reporter)
CCn1c(C)c(C(=O)Nc2ccc(OC)cc2)c2cc(OC)ccc21	esBAF inh 51
COC(=O)[C@H]1[C@H](CO)[C@H]2Cn3c(ccc(-c4ccccc4F)c3=O)[C@@H]1N2	none (no result: TRPM1 prom inh, Wnt bcat act, MITF TRPM1 HTS)
CCCCCn1c(=O)c(C(=O)Nc2ccccc2C)c(O)c2ccccc21	esBAF inh 51
COC1=C[C@@H]2C3=C([C@@H]2C1=O)[C@@H](NC(C)=O)CCc1cc(OC)c(OC)c(OC)c13	none
CN1C2CCC1C(COC(=O)c1ccccc1)C(O)C2 (configuration not stated)	none
CN1CCN(c2ccc3c(c2)S(=O)(=O)c2ccccc2C3=O)CC1	MITF TRPM1 HTS 93
COC(=O)[C@H]1[C@H](CO)[C@H]2Cn3c(ccc(-c4ccccc4)c3=O)[C@@H]1N2CC1CCCCC1	none (no result: TRPM1 prom inh, Wnt bcat act, MITF TRPM1 HTS)
O=C(N/N=C/c1c(O)n(Cc2ccc(F)cc2)c(=O)[nH]c1=O)c1ccccc1	none (no result: MITF TRPM1 HTS, esBAF inh)
CC=Cc1ccc2n(c1=O)C[C@H]1[C@H](CO)[C@@H](C(=O)N(C)C)N[C@@H]21 (mixture of isomers)	none (no result: TRPM1 prom inh, Wnt bcat act, MITF TRPM1 HTS)
CC(=O)O[C@H]1C[C@@H]2OC3C=C(C)CCC3(C)[C@@]1(C)[C@@]21CO1 (some centres not stated)	TRPM1 prom inh 66, PAX8 reporter 110 (no result: MITF TRPM1 HTS, esBAF inh)
Cc1ccc(C[n+]2c(-c3ccc(C)cc3)cc(-c3ccc(C)cc3)cc2-c2ccc(C)cc2)cc1	TRPM1 prom inh 96 (no result: EWS-Fli inh, Wnt bcat act, PAX8 reporter)
O=C(Cc1ccc(Cl)c(Cl)c1)NCC1(N2CCOCC2)CCCCC1	Wnt bcat act 45 (no result: esBAF inh)
CC(C)c1oc(=O)cc2c1[C@@H](O)[C@H]1OC(=O)[C@@]3(C)C[C@@H](O)[C@@H](O)[C@@]2(C)C13 (some centres not stated)	TRPM1 prom inh 64, PAX8 reporter 86
CC(=O)OC(C)(C)/C=C/C(=O)[C@](C)(O)C1[C@H](O)C[C@@]2(C)C3CC=C4C(C[C@H](O)C(=O)C4(C)C)[C@]3(C)C(=O)C[C@]12C (some centres not stated)	TRPM1 prom inh 91 (no result: EWS-Fli inh, Wnt bcat act, PAX8 reporter)
CCCCn1c(=O)c(C(=O)Nc2ccccc2S(N)(=O)=O)c(O)c2ccccc21	none (no result: EWS-Fli inh, Wnt bcat act, PAX8 reporter)
CCN(CC)c1ccc(CN(C)CCc2ccc(OC)c(OC)c2)cc1	none (no result: EWS-Fli inh, Wnt bcat act, PAX8 reporter)
COc1ccc(C(CNC(=O)Cc2ccc(Cl)c(Cl)c2)N2CCCCC2)cc1 (configuration not stated)	none
O=C(Cc1ccncc1)N1CCCCN2[C@@H](CO)[C@@H](c3ccc(C#Cc4ccccc4F)cc3)[C@@H]2C1	none (no result: TRPM1 prom inh, Wnt bcat act, MITF TRPM1 HTS)
Cc1ccc(-c2cc(-c3ccc(C)cc3)[n+](-c3ccc(C(=O)O)cc3)c(-c3ccc(C)cc3)c2)cc1	none
O=C(O)CCC(=O)NCCC1=c2ccccc2=N/C1=C\c1c(O)n(Cc2ccc(F)cc2)c(=S)[nH]c1=O	PAX8 reporter 62
COc1cccc(-c2ccc([C@@H]3[C@@H](CO)N4CCCCN(C(=O)Cc5ccncc5)C[C@H]34)cc2)c1	none (no result: TRPM1 prom inh, EWS-Fli inh, Wnt bcat act, MITF TRPM1 HTS, esBAF inh)
CCCCCn1c(=O)c(C(=O)Nc2cnccn2)c(O)c2ccccc21	TRPM1 prom inh 66
c1ccc(Nc2ccc(Nc3ccccc3)cc2)cc1	MITF TRPM1 HTS 86 (no result: PAX8 reporter)
O=C(Cc1ccccc1)N1CCCCN2[C@@H](CO)[C@H](c3ccc(C#CC4(O)CCCC4)cc3)[C@@H]2C1	none (no result: TRPM1 prom inh, Wnt bcat act, MITF TRPM1 HTS, esBAF inh)
N#Cc1cccc(-c2ccc([C@@H]3[C@@H](CO)N4CCCCN(C(=O)Cc5ccccc5)C[C@H]34)cc2)c1	none (no result: TRPM1 prom inh, Wnt bcat act, MITF TRPM1 HTS, esBAF inh)
CC1CCN(C(CC(=O)c2ccccc2)C(=O)c2ccccc2)CC1 (configuration not stated)	Wnt bcat act 51
CCCCCn1c(=O)c(C(=O)Nc2ccccc2S(N)(=O)=O)c(O)c2ccccc21	PAX8 reporter 83 (no result: esBAF inh)
C[C@H]1CN([C@@H](C)CO)C(=O)CCCn2cc(nn2)CO[C@@H]1CN(C)C(=O)Oc1ccc2ccccc2c1	none (no result: TRPM1 prom inh, Wnt bcat act, MITF TRPM1 HTS, PAX8 reporter)
COC(=O)[C@@H]1[C@@H](CO)[C@@H]2Cn3c(cccc3=O)[C@H]1N2Cc1nccs1	none (no result: TRPM1 prom inh, Wnt bcat act, MITF TRPM1 HTS)
COC(=O)[C@@H]1[C@@H](CO)[C@@H]2Cn3c(ccc(-c4ccccc4F)c3=O)[C@H]1N2C(=O)C1CCC1	none (no result: TRPM1 prom inh, Wnt bcat act, MITF TRPM1 HTS, PAX8 reporter)
CNc1ccc2nc3ccccc3[n+](C)c2c1	TRPM1 prom inh 72, PAX8 reporter 65
COc1cc2c(c(OC)c1OC)-c1ccc(O)c(=O)cc1C(NC(C)=O)CC2 (configuration not stated)	EWS-Fli inh 59, PAX8 reporter 85
CC(C)(O)/C=C/C(=O)C(C)(O)C1C(O)CC2(C)C3CC=C4C(C=C(O)C(=O)C4(C)C)C3(C)C(=O)CC12C (configuration not stated)	PAX8 reporter 91 (no result: TRPM1 prom inh, esBAF inh)
CC(Cc1ccccc1)/[N+]([O-])=C\c1ccc(C(F)(F)F)cc1 (configuration not stated)	MITF TRPM1 HTS 115, esBAF inh 76
CC1=C2C[C@H]3[C@@H](CC=C4C[C@@H](O)CC[C@@]43C)[C@@H]2CC[C@]12O[C@@H]1C[C@H](C)CN[C@@H]1C2C (some centres not stated)	none (no result: TRPM1 prom inh, Wnt bcat act, MITF TRPM1 HTS, esBAF inh)
COc1cc(/C=C/[N+](=O)[O-])ccc1OC(=O)c1cccnc1	EWS-Fli inh 56 (no result: MITF TRPM1 HTS)
COc1cc(/C=N/n2cnnc2)ccc1OC(=O)N(C)C	none (no result: PAX8 reporter)
COC(=O)C1CN(C#N)N(c2ccc(Cl)cc2)C12c1ccccc1-c1ccccc12 (configuration not stated)	TRPM1 prom inh 98 (no result: EWS-Fli inh, Wnt bcat act, PAX8 reporter, esBAF inh)
CC1CCC/C=C/C2CC(O)CC2C(O)/C=C/C(=O)O1 (configuration not stated)	TRPM1 prom inh 85, PAX8 reporter 127 (no result: EWS-Fli inh)
C[C@H]1CCC[C@@H](O)CCC/C=C/c2cc(O)cc(O)c2C(=O)O1	none (no result: EWS-Fli inh, Wnt bcat act, PAX8 reporter)
COc1ccc2c(c1)C(NC(C)=O)CCc1cc(OC)c(OC)c(OC)c1-2 (configuration not stated)	EWS-Fli inh 55, PAX8 reporter 84 (no result: MITF TRPM1 HTS, esBAF inh)
O=C(Cc1cccnc1)N1CCCCN2[C@H](CO)[C@@H](c3ccc(/C=C/c4ccccc4)cc3)[C@@H]2C1	none (no result: TRPM1 prom inh, Wnt bcat act, MITF TRPM1 HTS, esBAF inh)
C[C@H]1CCC/C=C/C2C[C@H](O)CC2[C@H](O)/C=C/C(=O)O1 (some centres not stated)	TRPM1 prom inh 80 (no result: EWS-Fli inh, Wnt bcat act, PAX8 reporter)
CNC(C)Cc1ccccc1 (configuration not stated)	none (no result: PAX8 reporter)
O=C(Cc1ccccn1)N1CCCCN2[C@H](CO)[C@H](c3ccc(-c4ccccc4)cc3)[C@@H]2C1	none (no result: TRPM1 prom inh, Wnt bcat act, MITF TRPM1 HTS, esBAF inh)
